Assay outcomes from PubChem BioAssay.
The list is not random: actives were taken first. Their share in the collection is about 12%.
JMJD2A Tudor: JMJD2A Tudor domain (human) inhibition. AID 504339. hit rate 4.4% among 390,000. O75164. Potency, µM (doses to about 114 µM), hits mostly inhibitors. AlphaScreen JMJD2A-Tudor / H3K4me3 peptide binding; also: nearly all actives have a fitted effect of over 50% in size
Target sequence (O75164 whole entry, looked up, the tested form may be a part): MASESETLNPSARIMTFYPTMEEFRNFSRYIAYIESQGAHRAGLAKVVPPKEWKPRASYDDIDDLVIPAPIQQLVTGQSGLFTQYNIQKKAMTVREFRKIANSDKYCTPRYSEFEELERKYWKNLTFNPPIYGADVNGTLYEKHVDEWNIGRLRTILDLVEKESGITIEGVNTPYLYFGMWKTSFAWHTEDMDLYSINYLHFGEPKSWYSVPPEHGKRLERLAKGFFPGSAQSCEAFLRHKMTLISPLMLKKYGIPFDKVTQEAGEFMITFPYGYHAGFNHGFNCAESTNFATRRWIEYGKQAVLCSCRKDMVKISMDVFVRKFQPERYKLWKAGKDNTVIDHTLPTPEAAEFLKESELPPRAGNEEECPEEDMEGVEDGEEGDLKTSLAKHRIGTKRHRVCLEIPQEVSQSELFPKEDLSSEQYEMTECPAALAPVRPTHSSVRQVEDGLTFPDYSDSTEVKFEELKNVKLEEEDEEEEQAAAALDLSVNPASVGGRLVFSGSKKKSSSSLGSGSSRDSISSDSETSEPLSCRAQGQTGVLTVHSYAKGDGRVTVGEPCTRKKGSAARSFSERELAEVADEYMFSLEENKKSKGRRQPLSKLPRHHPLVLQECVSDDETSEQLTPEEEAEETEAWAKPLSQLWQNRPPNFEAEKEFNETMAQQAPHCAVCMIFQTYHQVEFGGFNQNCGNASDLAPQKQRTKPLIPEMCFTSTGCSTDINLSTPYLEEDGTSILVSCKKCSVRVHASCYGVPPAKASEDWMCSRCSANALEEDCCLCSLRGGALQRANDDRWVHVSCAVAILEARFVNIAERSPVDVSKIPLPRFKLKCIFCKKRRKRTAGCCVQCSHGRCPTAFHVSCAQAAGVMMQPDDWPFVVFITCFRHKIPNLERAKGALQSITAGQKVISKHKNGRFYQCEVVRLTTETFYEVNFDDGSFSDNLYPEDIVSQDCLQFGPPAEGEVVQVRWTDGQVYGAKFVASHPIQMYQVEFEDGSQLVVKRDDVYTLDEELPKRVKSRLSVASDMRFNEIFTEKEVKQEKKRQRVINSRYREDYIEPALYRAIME
HP1b binding inh: inhibitors of HP1-beta chromodomain binding to methylated histone tails. AlphaScreen HP1-beta / biotin-H3K9me3 peptide binding. hit rate 0.56% among 390,000. AID 540317. Potency, µM (titrated, usually from 114 µM), actives largely listed as inhibitors. P83916; also: nearly all actives have a fitted effect of over 70% in size
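HP1-beta protein (50 nM final) preincubated 30 min at room temperature with biotinylated H3(1-18)K9me3 peptide (50 nM) in PBS pH 7.4, 0.01% Tween-20, then compound added for 30 min. AlphaScreen streptavidin donor/nickel chelate acceptor beads (10 ug/mL final), 30 min dark, luminescence read.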
PLK1 PBD block: blocks phosphopeptide binding to human PLK1 polo-box domain | hit rate 2.8% among 360,000 | Plk1 PBD binding of FITC phosphopeptide, fluorescence polarization | P53350 | Potency, µM, most hits filed as inhibitors; also: series mostly up to about 57 µM; nearly all actives have a fitted effect of over 65% in size
G9a block: G9a (human) methyltransferase inhibition; Q96KQ7; hit rate 8.8% among 350,000; G9a H3K9 monomethylation, AlphaScreen, 2 h; Potency, µM (doses to about 102 µM), hits mostly inhibitors; also: nearly all actives have a fitted effect of over 75% in size
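Using a bead-based AlphaScreen, monomethylated H3K9 product from 2 h room-temperature reactions (G9a 20 nM, peptide 500 nM, SAM 20 uM) was detected with 0.5 ug/mL rabbit anti-H3K9me1 antibody.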
PI5P4K alpha inh: PI5P4K alpha (human) kinase inhibition; hit rate 1.2% among 330,000; PI5P4Kalpha enzyme, ADP-Glo luminescence, 60 min; hits give low values; max response, %; AID 652105; P48426; active = max response of -50% or lower; inconclusive = between -30% and -50%; inactive = -30% or higher; also: value at the top dose of about 77 µM
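ADP-Glo luminescence end-point after a 60 min room-temperature kinase reaction. PI5P4Kalpha and substrate in HEPES pH 7.4 buffer with EGTA, 0.1% CHAPS and 5% DMSO; ATP at 5 microM final.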
BAZ2B inh: blocks human BAZ2B; Q9UIF8; AlphaScreen BAZ2B-H3K14Ac peptide displacement; Potency, µM (titrated, usually from 114 µM), hits mostly inhibitors; hit rate 4.4% among 360,000; also: nearly all actives have a fitted effect of over 60% in size
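AlphaScreen displacement of biotin-H3(5-23)K14Ac peptide (50 nM final) from BAZ2B (50 nM final) in PBS pH 7.4, 0.01% Tween-20; complex preformed 30 min RT, then compounds (top 110 uM) 30 min RT, beads 20 min dark.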
Large screens that a line does not name were inactive. Unless noted, calls follow the shape of the dose curve; as a rule, active = well fitted curve in the direction sought with a large enough effect; inconclusive = small, poorly fitted or top-dose-only effect, or another doubt; inactive = no such curve, though single readings can be large; an effect the other way counts as inactive or inconclusive.

CCOC(=O)c1c(CN2CCCCC2)n(C)c2cc(Br)c(O)c(CN(C)C)c12	G9a block 35.5µM
CCOc1cc(/C=N/Nc2nc3ccccc3[nH]2)cc(Br)c1OCC(=O)N(C)C	none
NC1=NC(=O)C(CC(=O)Nc2ccc3c(c2)OCO3)S1 (configuration not stated)	G9a block 50µM, PI5P4K alpha inh inconclusive
COc1cc2c(cc1OC)CN(C(=O)c1ccc([N+](=O)[O-])o1)CC2	G9a block 56.2µM
O=[N+]([O-])c1ccc(N/N=C/c2ccc(O)c(O)c2O)c(S(=O)(=O)N2CCOCC2)c1	JMJD2A Tudor 45µM, HP1b binding inh 20µM, PLK1 PBD block 3µM, PI5P4K alpha inh -98, BAZ2B inh 32µM (no result: G9a block)
Cc1cccc(CSc2cn(CC(=O)N3CCCC3)c3ccccc23)c1	BAZ2B inh inconclusive (no result: PLK1 PBD block, PI5P4K alpha inh)
O=C(/C(=C\c1ccccc1)c1nc2ccccc2[nH]1)c1ccc(Cl)cc1	none
O=C(CC(Nc1ccccc1Cl)C(=O)OCC(=O)c1cccs1)c1ccccc1 (configuration not stated)	G9a block 10µM
Cc1ccc(-c2ccc(CCC(=O)O)n2NC(=O)c2cccs2)cc1	G9a block inconclusive, BAZ2B inh 11µM
Cc1ccccc1CC(=O)Nc1ccc2c(c1)c(=O)n(C)n2-c1ccccc1F	none (no result: JMJD2A Tudor, HP1b binding inh, G9a block, BAZ2B inh)
O=C(NNC(=O)c1cccc(Br)c1)C(=O)N1CCCCC1	none
CCC(=O)Nc1nc2ccc([N+](=O)[O-])cc2s1	none
CNC(=O)[C@]1(C(F)(F)F)C[C@H](CCC2CCCCC2)CCCO1	none (no result: PLK1 PBD block, G9a block, PI5P4K alpha inh, BAZ2B inh)
COc1ccc(C(=O)Nc2nc(N)n(-c3ccccc3)n2)cc1OC	BAZ2B inh inconclusive
Cc1cccc(OCc2nc3ccccc3c(=O)n2N)c1	PLK1 PBD block 23.8µM
Nc1ncnc2c1ncn2[C@@H]1O[C@H](CNCc2ccc(-n3cccn3)cc2)[C@@H](O)[C@H]1O	none (no result: G9a block, BAZ2B inh)
Cc1ccc(-c2ccc(CCC(=O)O)n2Cc2ccco2)cc1	JMJD2A Tudor inconclusive, G9a block 50µM, PI5P4K alpha inh inconclusive, BAZ2B inh inconclusive
Cc1nc(C)c(-c2csc(Nc3cccc(O)c3)n2)s1	G9a block 50µM, BAZ2B inh inconclusive
COc1ccc(CNC(=O)c2sc(=S)n(-c3ccccc3)c2N)cc1	HP1b binding inh inconclusive, PLK1 PBD block 13µM (no result: G9a block)
CCCCCCC(=O)OCC(=O)c1ccc2c(c1)NC(=O)CO2	PLK1 PBD block 9.5µM
CCCSc1ncc(Cl)c(C(=O)NCc2ccc(C)cc2)n1	none (no result: PLK1 PBD block, PI5P4K alpha inh)
CCOC(=O)c1c(CSc2ccsc2)n(C)c2cc(Br)c(O)c(CN(C)C)c12	JMJD2A Tudor inconclusive, G9a block 31.6µM, BAZ2B inh inconclusive
N#Cc1c(NC(=S)NC(=O)c2ccccc2)sc2c1CCC2	JMJD2A Tudor 44.7µM, PLK1 PBD block inconclusive, G9a block 2.82µM
O=C(NNCc1ccccc1)c1ccccn1	JMJD2A Tudor inconclusive (no result: G9a block, BAZ2B inh)
Nc1nc(-c2ccco2)nn1C(=O)c1cccnc1	G9a block 50.1µM
Cc1c(Cl)cccc1Nc1nc(NCCO)c2ccccc2n1	G9a block 79µM
COc1cccc(C(=O)/C(C#N)=N/Nc2cccc(-c3ccnc(C)n3)c2)c1	JMJD2A Tudor inconclusive, G9a block 50.1µM, BAZ2B inh inconclusive
CC(Cl)C(=O)NN=C(c1ccccc1)c1ccccc1 (configuration not stated)	none
COC(=O)C1=C[C@@H](C(=O)OC)[C@@H]2C3=C(C(=O)[C@@]2(C)NC(=O)c2ccccc2)[C@H](C)n2c(=O)n(C)c(=O)n2[C@@H]3C1	none (no result: G9a block, BAZ2B inh)
Cc1ccc(C(C)C)c(OCC(O)CN(C)Cc2ccccc2)c1 (configuration not stated)	none
CN1CCN(S(=O)(=O)c2cccc(C(=O)NC3CCCC3)c2)CC1	none
CCN(CC)Cc1c(O)ccc2occ(C(=O)c3ccccc3)c12	none
